Results reported in PMC5540273 (PLoS ONE, 2017).

Tests used:
[1] = system: LTK
[2] = system: LYN
[3] = system: MAK
[4] = system: T1, LZK
T1 construct: gene MAP3K13

[5] = system: MAP3K15
[6] = system: MARK2
[7] = system: MARK4
[8] = system: T2, MEK2
T2 construct: gene MAP2K2

[9] = system: T3, MEK4
T3 construct: gene MAP2K4
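Further: kd values determined as follow-up on hits from a single-replicate KINOMEscan panel screen.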

COc1cccc(C2=C(Nc3cc(Cl)c(O)c(Cl)c3)C(=O)NC2=O)c1 [SB-390767] was tested, and the Kd [1] was over 10 µM.
Compound COc1cccc(NC(=O)Nc2ccc(C)c(-c3ccc(C(=O)Nc4ccncc4)cc3)c2)c1 [GSK1398474] has a Kd [2] of 4.4 µM and a Kd [3] of over 10 µM.
CC(=O)c1c(C)c2cnc(Nc3ccc(N4CCNCC4)cn3)nc2n(C2CCCC2)c1=O gave a Kd [4] of over 10 µM.
COc1ccc(Nc2nccc(N3CCC(NC(=O)c4cc5ccccc5s4)C3)n2)cc1 (centres unmarked) [GSK1379738] gave a Kd [3] of over 10 µM.
CNCc1ccc2nc(NC(=O)c3ccc(C(C)(C)C)cc3)cn2c1 showed a Kd [5] of 3.8 µM.
With Cc1ccc(NC(=O)c2ccc(Cl)cc2)cc1-c1ccc(C(=O)Nc2ccncc2)cc1 [GSK1398467] the Kd [6] was over 10 µM.
Work on Cc1ccccc1Cn1ccn2c(=O)cc(N3CCOCC3)nc12 [GSK2269905] yielded a Kd [7] of over 10 µM.
Compound COc1ccc(-c2coc3ccc(-c4nnc(C)o4)cc23)cc1 has a Kd [7] of over 10 µM.
Compound CCc1ccc(-c2ccc3c(c2)-c2n[nH]cc2S(=O)(=O)N3C)cc1 has a Kd [8] of over 10 µM.
O=C(Nc1n[nH]c2nc(-c3cccs3)c(Br)cc12)C1CC1 [SB-735297] gave a Kd [9] of over 10 µM.
